# The source made the active and inactive calls. Rule for the calls: active = hit-call score of the fitted dose curve at least 0.9, where 1 is the maximum; inactive = score below 0.9.
# Assay: APR_HepG2_StressKinase_24hr: Apredica 24-hour HepG2 Assay for Stress Kinase (AID 2282922)
# Conditions: HepG2 stress kinase (phospho-c-Jun) imaging, actives raise or lower the signal
# Summary of the method: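 High-content imaging of phospho-c-Jun immunofluorescence in fixed, permeabilized HepG2 cells after 24 h dosing. Ten concentrations, 0.39 to 200 uM, run in duplicate at 0.5% v/v DMSO; gain or loss of signal versus DMSO.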
SMILES,AC50,outcome
CNS(=O)(=O)c1cc(C(=O)N2CCC(CCN3C4CCC3CC(n3c(C)nc5ccccc53)C4)(c3cccc(F)c3)CC2)c(Cl)cc1F (centres undefined),54.4 µM (active),–
C1=CCCC=CCCC=CCC1,–,inactive
Clc1nc(Cl)c(Cl)c(Cl)c1Cl,53.2 µM (active),–
COC(=O)c1c(Cl)c(Cl)c(C(=O)OC)c(Cl)c1Cl,–,inactive
COc1ccc(-n2nc(C(F)F)cc2-c2ccc(S(C)=O)cc2)cc1 (centres undefined),–,inactive
O=C(O)c1cccc(Oc2ccccc2)c1,–,inactive
Cc1ccc(O)cc1,–,inactive
CCC(C)(C)C(=O)O[C@H]1C[C@@H](C)C=C2C=C[C@H](C)[C@H](CC[C@@H]3C[C@@H](O)CC(=O)O3)[C@H]21,115 µM (active),–
C[C@](N)(Cc1ccc(O)c(O)c1)C(=O)O,–,inactive
C=CC(=C)CCC=C(C)C,–,inactive
Cn1c(=O)c2c(ncn2C)n(C)c1=O,–,inactive
Cc1ccc(N)cc1O,–,inactive
CCOC(=O)COc1ccc2c(c1)CC(NCC(O)c1cccc(Cl)c1)CC2 (centres undefined),–,inactive
Cn1c(=O)cc(Oc2ccc(F)cc2F)c2cnc(NCC(C)(C)O)nc21,–,inactive
CC(C)=CCCC(C)CCO (centres undefined),–,inactive
CC(=O)OCCC(C)C,–,inactive
CCOCCO,–,inactive
CCCCC(CC)COC(=O)c1ccc(C(=O)OCC(CC)CCCC)cc1 (centres undefined),–,inactive
COc1ccc(/C=C/S(=O)(=O)NC(=O)c2ccc(C)cc2Cl)cc1,–,inactive
CC/C(=C\C(=N/O)C(N)=O)C(C)[N+](=O)[O-] (centres undefined),–,inactive
Cc1ccc(S(=O)(=O)O)cc1C,–,inactive
CCn1nc(Cc2ccccc2)cc1C1CCN(C[C@H]2C[C@H](N(C)[C@@H](C(=O)O)C(C)C)C[C@@H]2c2cccc(F)c2)CC1,–,inactive
CCCCC(CC)COC(=O)CCCCCCCCC(=O)OCC(CC)CCCC (centres undefined),–,inactive
CC(C)CCO,–,inactive
O=C1CCCCCN1,–,inactive
Cn1cnc([N+](=O)[O-])c1Sc1ncnc2nc[nH]c12,–,inactive

# Assay: APR_HepG2_p53Act_72hr: Apredica 72-hour HepG2 Assay for p53 Activation (AID 2282923);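 note: average cellular p53 protein immunofluorescence intensity in HepG2 cells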
# Conditions: high-content imaging, actives raise or lower the signal
# Summary of the method: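 Readout: p53 immunofluorescence quantified by automated high-content imaging at 20x, six fields per well, nuclei located via Hoechst. Dosing ran 72 hr over ten concentrations from 0.39 to 200 uM; bidirectional curve fitting against DMSO baseline.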
SMILES,outcome,AC50
CNS(=O)(=O)c1cc(C(=O)N2CCC(CCN3C4CCC3CC(n3c(C)nc5ccccc53)C4)(c3cccc(F)c3)CC2)c(Cl)cc1F (centres undefined),inactive,–
C1=CCCC=CCCC=CCC1,inactive,–
Clc1nc(Cl)c(Cl)c(Cl)c1Cl,–,25 µM (active)
COC(=O)c1c(Cl)c(Cl)c(C(=O)OC)c(Cl)c1Cl,inactive,–
COc1ccc(-n2nc(C(F)F)cc2-c2ccc(S(C)=O)cc2)cc1 (centres undefined),inactive,–
O=C(O)c1cccc(Oc2ccccc2)c1,inactive,–
Cc1ccc(O)cc1,inactive,–
CCC(C)(C)C(=O)O[C@H]1C[C@@H](C)C=C2C=C[C@H](C)[C@H](CC[C@@H]3C[C@@H](O)CC(=O)O3)[C@H]21,–,29.6 µM (active)
Fc1ccccc1[C@@H](F)COC1CCC(Nc2ncnc3[nH]ncc23)CC1 (some centres undefined),–,55.6 µM (active)
C[C@](N)(Cc1ccc(O)c(O)c1)C(=O)O,inactive,–
C=CC(=C)CCC=C(C)C,inactive,–
Cn1c(=O)c2c(ncn2C)n(C)c1=O,inactive,–
Cc1ccc(N)cc1O,inactive,–
CCOC(=O)COc1ccc2c(c1)CC(NCC(O)c1cccc(Cl)c1)CC2 (centres undefined),inactive,–
Cn1c(=O)cc(Oc2ccc(F)cc2F)c2cnc(NCC(C)(C)O)nc21,inactive,–
CC(C)=CCCC(C)CCO (centres undefined),inactive,–
CC(=O)OCCC(C)C,inactive,–
CCOCCO,inactive,–
CCCCC(CC)COC(=O)c1ccc(C(=O)OCC(CC)CCCC)cc1 (centres undefined),inactive,–
O=c1n(CC2CO2)c(=O)n(CC2CO2)c(=O)n1CC1CO1 (centres undefined),–,5.06 µM (active)
COc1ccc(/C=C/S(=O)(=O)NC(=O)c2ccc(C)cc2Cl)cc1,–,113 µM (active)
CC/C(=C\C(=N/O)C(N)=O)C(C)[N+](=O)[O-] (centres undefined),inactive,–
Cc1ccc(S(=O)(=O)O)cc1C,inactive,–
CCn1nc(Cc2ccccc2)cc1C1CCN(C[C@H]2C[C@H](N(C)[C@@H](C(=O)O)C(C)C)C[C@@H]2c2cccc(F)c2)CC1,inactive,–
CCCCC(CC)COC(=O)CCCCCCCCC(=O)OCC(CC)CCCC (centres undefined),inactive,–
CC(C)CCO,inactive,–
CCN(C(=O)c1cc(C)cc(OC[C@H](C)Nc2ccncc2)c1)C(C)C,inactive,–
O=C1CCCCCN1,inactive,–
Cn1cnc([N+](=O)[O-])c1Sc1ncnc2nc[nH]c12,inactive,–

# Assay: APR_HepG2_MitoMass_72hr: Apredica 72-hour HepG2 Assay for Mitochondrial Mass (AID 2282924);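 note: MitoTracker Red CMXRos stain intensity per cell imaged as mitochondrial mass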
# Conditions: high-content imaging, actives raise or lower the signal
# Summary of the method: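 Readout is imaged MitoTracker Red (250 nM, 30 min, pre-fixation) signal, fitted bidirectionally against DMSO baseline. Human HepG2 liver cells received compound 0.39–200 uM in duplicate for 72 hr, final DMSO 0.5%.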
SMILES,outcome,AC50
CNS(=O)(=O)c1cc(C(=O)N2CCC(CCN3C4CCC3CC(n3c(C)nc5ccccc53)C4)(c3cccc(F)c3)CC2)c(Cl)cc1F (centres undefined),inactive,–
C1=CCCC=CCCC=CCC1,inactive,–
Clc1nc(Cl)c(Cl)c(Cl)c1Cl,–,89.9 µM (active)
COC(=O)c1c(Cl)c(Cl)c(C(=O)OC)c(Cl)c1Cl,inactive,–
COc1ccc(-n2nc(C(F)F)cc2-c2ccc(S(C)=O)cc2)cc1 (centres undefined),–,36.8 µM (active)
O=C(O)c1cccc(Oc2ccccc2)c1,inactive,–
Cc1ccc(O)cc1,inactive,–
CCC(C)(C)C(=O)O[C@H]1C[C@@H](C)C=C2C=C[C@H](C)[C@H](CC[C@@H]3C[C@@H](O)CC(=O)O3)[C@H]21,–,0.559 µM (active)
Fc1ccccc1[C@@H](F)COC1CCC(Nc2ncnc3[nH]ncc23)CC1 (some centres undefined),inactive,–
C[C@](N)(Cc1ccc(O)c(O)c1)C(=O)O,inactive,–
C=CC(=C)CCC=C(C)C,inactive,–
Cn1c(=O)c2c(ncn2C)n(C)c1=O,inactive,–
Cc1ccc(N)cc1O,inactive,–
CCOC(=O)COc1ccc2c(c1)CC(NCC(O)c1cccc(Cl)c1)CC2 (centres undefined),inactive,–
Cn1c(=O)cc(Oc2ccc(F)cc2F)c2cnc(NCC(C)(C)O)nc21,inactive,–
CC(C)=CCCC(C)CCO (centres undefined),–,0.0391 µM (active)
CC(=O)OCCC(C)C,inactive,–
CCOCCO,inactive,–
CCCCC(CC)COC(=O)c1ccc(C(=O)OCC(CC)CCCC)cc1 (centres undefined),inactive,–
O=c1n(CC2CO2)c(=O)n(CC2CO2)c(=O)n1CC1CO1 (centres undefined),–,50 µM (active)
COc1ccc(/C=C/S(=O)(=O)NC(=O)c2ccc(C)cc2Cl)cc1,inactive,–
CC/C(=C\C(=N/O)C(N)=O)C(C)[N+](=O)[O-] (centres undefined),inactive,–
Cc1ccc(S(=O)(=O)O)cc1C,–,0.0391 µM (active)
CCn1nc(Cc2ccccc2)cc1C1CCN(C[C@H]2C[C@H](N(C)[C@@H](C(=O)O)C(C)C)C[C@@H]2c2cccc(F)c2)CC1,inactive,–
CCCCC(CC)COC(=O)CCCCCCCCC(=O)OCC(CC)CCCC (centres undefined),–,36.5 µM (active)
CC(C)CCO,inactive,–
CCN(C(=O)c1cc(C)cc(OC[C@H](C)Nc2ccncc2)c1)C(C)C,inactive,–
O=C1CCCCCN1,inactive,–
Cn1cnc([N+](=O)[O-])c1Sc1ncnc2nc[nH]c12,inactive,–
